This note sets out measurements from PubChem BioAssay AID651784 (National Center for Advancing Translational Sciences (NCATS), 2012).

Inconclusive results are not listed. Calls of active or inactive are those of the source. Calls come from the whole dose curve; as a rule, active = well fitted inhibition curve with a large enough effect; inconclusive = small, poorly fitted or top-dose-only effect; inactive = no such curve, though single readings can be large or run the other way.
Potency is the fitted concentration of half-maximal effect.

The experiment can be described thus: Acumen qHTS Assay for Inhibitors of the mTORC1 Signaling Pathway in MEF (Tsc2-/-, p53-/-) Cells: Hit Validation.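 For activity change, negative = inhibition: cells exposed to compound for 24 hours; plate controls were DMSO for no effect and 7.5 nM rapamycin control for full effect.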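 Note: phospho-rpS6 Ser235/236 immunofluorescence normalized to propidium iodide cell count; nearly all actives have a fitted effect of over 65% in size.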 The settings on record: Acumen imaging; activity change, negative = inhibition: at 37.3 µM (top of the series). (In general: In qHTS, concentration-response curves come from the screen itself.)
With `COC(=O)c1cc2sc(C)cc2n1Cc1ccccc1`, the activity change, negative = inhibition is -16.6%.
For `CCC1CCc2nc3sc(C(=O)Nc4cccc(F)c4)c(N)c3cc2C1` (configuration not stated), the Potency is 5.21 µM (active).
As for `Cc1cccc(NC(=O)c2nc(S(C)(=O)=O)ncc2Cl)c1`, the Potency was 2.07 µM (active).
With `CCOc1ccccc1NC(=O)CN1C(=O)C(=O)c2ccccc21`, the Potency was 18.5 µM (active).
On to `CCOc1ccc(S(=O)(=O)N(C(C)=O)c2ccc3oc(C)c(C(=O)OC)c3c2)cc1`, for which the activity change, negative = inhibition was -69.9%.
Regarding `CCCN1C(=O)C(Cc2nc3ccccc3c(=O)n2CC)c2cc(Br)ccc21` (configuration not stated), the activity change, negative = inhibition is 4.78%.
On to `COCCCNC(=O)c1ccc(CSc2nc3cccnc3n2Cc2ccc(OC)cc2)cc1`, for which the activity change, negative = inhibition came to 2.82%.
For the compound `O=C(Cn1cc(SCc2ccccc2)c2ccccc21)N1CCCCCC1`, the activity change, negative = inhibition was found to be 15.1%.
Take `COc1cc(OC)cc(C(=O)NCCc2csc(-c3cccc(C)c3)n2)c1`: the activity change, negative = inhibition is -7.07%.
Turning to `CCN1C(=O)c2ccccc2Sc2ccc(NC(=O)Cc3ccc(OC)cc3)cc21`, the Potency was 4.14 µM (active).
As to `O=C(Nc1cccc(NC(=O)c2ccccc2Cl)c1)c1cccc(Br)c1`, the activity change, negative = inhibition was -1.41%.
`Cc1c(Cl)cccc1-c1ccc(C(=O)Nc2ccc3oc(-c4cccnc4)nc3c2)o1`: the activity change, negative = inhibition was -39.9%.
`CCc1ccc(-c2nc(CSCC(=O)NCc3ccc(C)cc3)c(C)o2)cc1`: the activity change, negative = inhibition was found to be 4.67%.
Regarding `CC1C(=O)Nc2ccc(S(=O)(=O)Nc3ccccc3Br)cc2NC1=O` (configuration not stated), the activity change, negative = inhibition stood at 8.5%.
Consider `COc1ccc(C(=O)Nc2ccc(OCc3cc(=O)n4ccccc4n3)cc2)cc1`, for which the activity change, negative = inhibition was determined as 7.16%.
As to `CCCCOc1ccc(CN2C(=O)C(=O)c3cc(Br)cc(C)c32)cc1OC`, the Potency is 4.65 µM (active).
As to `CC[C@H](CO)Nc1nc(NCc2ccccc2)c2ncn(C(C)C)c2n1`, the activity change, negative = inhibition is -22.4%.
For `Cc1ccc(S(=O)(=O)c2nc(-c3ccco3)oc2SC(C)c2ccccc2)cc1` (configuration not stated), the activity change, negative = inhibition was -7.74%.
Regarding `CCS(=O)(=O)c1ncc(Cl)c(C(=O)Nc2ccc(S(=O)(=O)N(C)c3ccccc3)cc2)n1`, the Potency was 1.47 µM (active).
Regarding `CCSc1ccccc1C(=O)Nc1ccc(-c2nc3ccccc3s2)c(O)c1`, the Potency was 13.1 µM (active).
For the compound `CCOc1ccc(NC(=O)CN2C(=O)C(c3ccc(Cl)cc3)=NC2(C)C)cc1`, the activity change, negative = inhibition came out at 17.5%.
With `Cc1cc(C)c(NC(=O)Cn2c(=O)n(Cc3ccc(C(=O)NCc4ccc5c(c4)OCO5)cc3)c(=O)c3ccccc32)c(C)c1`, the Potency is 5.85 µM (active).
Regarding `COc1ccccc1N1CCN(Cc2cc(COC(C)C)c3cccnc3c2O)CC1`, the Potency was 5.21 µM (active).
On to `Cc1cccc(NS(=O)(=O)c2ccc3[nH]c4c(c3c2)CCCCCC4)c1`, for which the Potency is 5.21 µM (active).
The same measure, in the same setting: the figure for `CCN1CCOC(=O)C1CC(=O)Nc1cc(C)ccc1OC` (configuration not stated) is 10.4 µM (active).
On to `CCOc1ccc(C(=O)Nc2ccc3nc4c(c(Nc5ccccc5OC)c3c2)CCCC4)cc1`, for which the activity change, negative = inhibition is -66.6%.
On the same count and under the same terms, the figure for `Cc1c(C(=O)OC2CCC(C)CC2)[nH]c2c1C(=O)CC(c1ccccc1Cl)C2` (configuration not stated) is -43.7%; for `COc1ccccc1C(=O)Nc1ccc2nc(N3CCC(C)CC3)cc(C)c2c1` it is -19.9%.
As for `Cc1ccc2nc(-c3cccc(NC(=O)c4cccc5ccccc45)c3)oc2c1`, the activity change, negative = inhibition was -72.4%.
Turning to `Cc1ccc(C)c(CN2C(=O)C(=O)c3ccccc32)c1`, the Potency was 1.47 µM (active).
As for `CC(C)Cc1ccc(S(=O)(=O)N2CCC(c3ccncc3)CC2)cc1`, the Potency was 4.65 µM (active).
For `O=S(=O)(c1cccc2cnccc12)N1CCCNCC1`, the activity change, negative = inhibition was -7.7%.
For `Cc1c(C(=O)OCCOc2ccccc2)[nH]c2c1C(=O)CC(c1ccccc1)C2` (configuration not stated), the Potency is 0.117 µM (active).
On the same count and under the same terms, the figure for `CC(=O)Nc1cccc(NC(=O)C(=O)NCCc2sc(-c3ccccc3)nc2C)c1` is 0.329 µM (active).
With `NS(=O)(=O)c1cc(C(=O)O)c(NCc2ccco2)cc1Cl`, the activity change, negative = inhibition was 34.6%.
Turning to `CCCCN(C)CC(O)Cn1cc(/C=C/C(=O)c2ccc(C)cc2)c2ccccc21` (configuration not stated), the Potency was 13.1 µM (active).
On the same count and under the same terms, the figure for `COc1cccc(-c2nnc3sc(CN4CCCCC4)cn23)c1` is 1.04 µM (active).
